In publication PMC5540273 (PLoS ONE, 2017):

What was measured:
Details in all cases: concentration: 1 μM, replicates: in singlicate; n = 1
ASK2 = test system: T1, ASK2
T1 construct: gene MAP3K6

AURKA = test system: AURKA
AURKB = test system: AURKB
AURKC = test system: AURKC
AXL = test system: AXL
BIKE = test system: T2, BIKE
T2 construct: gene BMP2K

BLK = test system: BLK
BMPR1A = test system: BMPR1A
BMPR1B = test system: BMPR1B
BMPR2 = test system: BMPR2
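Also: KINOMEscan kinase panel screen.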

Row | Structure (SMILES) | %Inh (ASK2) [%] | %Inh (AURKA) [%] | %Inh (AURKB) [%] | %Inh (AURKC) [%] | %Inh (AXL) [%] | %Inh (BIKE) [%] | %Inh (BLK) [%] | %Inh (BMPR1A) [%] | %Inh (BMPR1B) [%] | %Inh (BMPR2) [%]
1 | c1ccc(Oc2ccc(Nc3ccnc4cc(-c5ccc(CN6CCCCC6)o5)ccc34)cc2)nc1 [GW567143] | 24 | 10 | 80 | 44 | 8 | 8 | 95.5 | 0 | 0 | 0
2 | COC(=O)Nc1nc2cc(Oc3ccc(NC(=O)Nc4cccc(SC)c4)cc3)ccc2[nH]1.Cl [GW697999] | 0 | 0 | 92.5 | 43 | 90.1 | 6 | 65 | 0 | 0 | 4
3 | COc1cccc2c(-c3ccncc3)c(-c3ccc(F)cc3)nn12 [GW468513] | 0 | 0 | 0 | 17 | 13 | 26 | 49 | 0 | 0 | 7
4 | NCCC(NC(=O)c1cc(Br)c(-c2ccnc3[nH]ccc23)s1)c1ccccc1.O=C(O)C(F)(F)F.O=C(O)C(F)(F)F (stereo not drawn) [GSK1307810] | 11 | 87 | 13 | 99.7 | 76 | 100 | 0 | 0 | 0 | 52
5 | CC(=O)Nc1cn2nc(Oc3cccc(NC(=O)c4cccc(C(F)(F)F)c4)c3)ccc2n1 | 0 | 0 | 60 | 74 | 51 | 18 | 98.2 | 10 | 0 | 0
6 | COc1cc(Nc2nccc(N3CCC(NS(=O)(=O)c4ccc(NC(C)=O)cc4)CC3)n2)cc(OC)c1OC [GSK1379825] | 9 | 59 | 71 | 71 | 14 | 75 | 50 | 29 | 0 | 0
7 | Cc1ccc(C)c(NC(=O)Nc2ccc(C)c(-c3ccc(C(=O)Nc4ccncc4)cc3)c2)c1 [GSK1398473] | 0 | 0 | 21 | 22 | 90 | 13 | 0 | 0 | 0 | 0
8 | Fc1cc(Cl)ccc1Nc1ccnc2cc(-c3ccc(CN4CCSCC4)o3)ccc12 [GW560106] | 0 | 100 | 0 | 18 | 33 | 4 | 97.7 | 14 | 45 | 5
9 | CS(=O)(=O)c1cccc(CNc2nc(Nc3ccc4c(c3)CCC(=O)N4)ncc2C(F)(F)F)c1 | 0 | 97.8 | 96.7 | 71 | 23 | 82 | 0 | 0 | 0 | 39
